Pf growth 96h: Primary qHTS for delayed death inhibitors of the malarial parasite plastid, 96 hour incubation; P. falciparum luciferase reporter growth, 96 h; 6.9% of 320,000 active; Potency, µM (titrated, usually from 28.7 µM), inactives show top-dose activity change, negative = inhibition, most hits filed as inhibitors; AID 504834, 2011
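Infected RBCs, 2% Hct / 0.05% parasitemia final; luciferase-reporter P. falciparum; cpd 96 h, 37 C, 5% CO2; luciferase detection reagent; luminescence.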
AMA1 RON2 block: qHTS for Inhibitors of AMA1-RON; Towards Development of Antimalarial Drug Lead: Primary Screen | Potency, µM (series often up to 58.2 µM), inactives show top-dose activity change, negative = inhibition, most hits filed as inhibitors | AlphaScreen AMA1-biotinylated RON2 peptide binding | Plasmodium falciparum AMA1 (3D7) - RON2 peptide interaction | 0.2% of 360,000 active;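 note: 0% = vehicle wells and -100% = peptide control; nearly all actives have a fitted effect of over 45% in size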
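AMA1 (3D7) with his tag at 25 nM final met compounds first, then biotinylated RON2 peptide at 25 nM; detection used donor plus acceptor beads, 10 µg/mL apiece, read by AlphaScreen after 30 min at room temperature.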
HCV inhibitor: qHTS Assay for Inhibitors of Hepatitis C Virus (HCV) | Huh7.5.1 HCVcc-Cre infection, luciferase reporter, 44 h | Potency, µM (titrated, usually from 41.8 µM), without a hit: top-dose activity change, negative = inhibition, actives largely listed as inhibitors | 3.4% of 340,000 active | AID 651820, 2012
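Infectious HCV cell culture screen: compound-treated cells (1,000/well, pre-plated 4 h) are infected with HCVcc-Cre at roughly 0.5 moi and grown 44 h. Infection is quantified by luciferase signal after 15 min substrate incubation at room temperature.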
Pf growth 48h: Primary qHTS for delayed death inhibitors of the malarial parasite plastid, 48 hour incubation; P. falciparum luciferase growth in erythrocytes, 48 h; Potency, µM (highest dose often 28.7 µM), for inactives: top-dose activity change, negative = inhibition, hits mostly inhibitors; 5.9% of 310,000 active
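Firefly luciferase activity from engineered P. falciparum reports growth; inhibitors lower the luminescent signal. Cultures contained 2% hematocrit erythrocytes at 0.1% final parasitemia.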
Starred values were filed as active, the others as inactive; ? = inconclusive; . = no result shown; [ ] = another dose, or the depositor's remark. An excerpt weighted towards active compounds, which were near 11% of everything screened. Calls come from the whole dose curve; as a rule, active = well fitted curve in the direction sought with a large enough effect; inconclusive = small, poorly fitted or top-dose-only effect, or another doubt; inactive = no such curve, though single readings can be large; an effect the other way counts as inactive or inconclusive. Unless noted, % is set by controls: 0 for no effect and ±100 for the full control effect; potency is the fitted concentration of half-maximal effect.

SMILES	Pf growth 96h	AMA1 RON2 block	HCV inhibitor	Pf growth 48h
CC(=O)c1ccc(NC(=O)CNC2CCCCC2)cc1	3.7%	-10.5%	-24.5%	0.4%[0.00184 µM]
FC(F)(F)c1cccc(CNC2CCN(Cc3ccccc3)CC2)c1	?	0.0%	?	2.62µM*
COc1cc2c(C(=O)NCc3ccccn3)cn(C)c(=O)c2cc1OC	-6.1%	14.0%	2.2%	17.6%
Nc1cc(-c2ccc(Cl)cc2)nn1S(=O)(=O)c1cccc2nsnc12	?	-25.8%	?	.
CC(=O)c1ccc(NC(=O)C2C3CCC(C3)C2C(=O)O)cc1 (stereo unspecified)	13.1µM*	-5.8%	9.6%	-4.6%
O=C(Nc1ccccc1C(=O)NC1CC1)c1ccc([N+](=O)[O-])o1	10.4µM*	-14.4%	?	?
CCN(CC)S(=O)(=O)c1ccc2oc(C(=O)NCc3ccc(C)cc3)c(C)c2c1	.	-4.9%	?	9.28µM*
Cc1cc(C)cc(C(=O)OC2CC3CCC(C2)N3C)c1 (stereo unspecified)	17.0%	.	.	-4.5%
O=C(Nc1ccccc1)C1=C[C@H](c2ccc(Br)cc2)C[C@H](OCc2ccc(CO)cc2)O1	?	-7.3%	-16.0%	-26.1%
Cc1ccc(C(=O)N(CCN(C)C)CC2CCCN(Cc3ccccc3F)C2)cc1C (stereo unspecified)	30.2%	2.6%	11.2µM*	?
CCS(=O)(=O)N1CCN(c2ccnc3cc(Cl)ccc23)CC1	10.4µM*	-13.7%	-18.6%	11.7µM*
CC1CCCN(CCCNC(=O)c2ccc3c(c2)N(Cc2ccccc2F)C(=O)c2ccccc2S3(=O)=O)C1 (stereo unspecified)	?	1.6%	10µM*	2.08µM*
O=C(NCCN1CCCCC1)c1cc(Cl)ccc1Cl	4.65µM*	4.2%	-4.5%	0.0%
O=C(CSCc1cccc(Br)c1)NC1CC1	26.4%	3.8%	8.5%	-17.5%
COC(=O)c1ccc(C(=O)N(C)C2CCCN(Cc3ccccc3F)C2)cc1 (stereo unspecified)	0.0%	-2.0%	1.2%	-13.3%
O=C(/C=C/c1ccc(Cl)cc1)NC(=S)Nc1ccc(NC(=O)c2ccco2)cc1	14.7µM*	8.2%[2.32 µM]	?	-13.6%
COc1ccc(CC(=O)Nc2cccc(SC)c2)cc1OC	-12.2%	7.7%	3.98µM*	-4.2%
Cc1ccc(S(=O)(=O)N2CCN(C(=O)c3cc(S(=O)(=O)N(C)C)ccc3N3CCCC3)CC2)c(C)c1	5.22µM*	-19.6%	?	2.94µM*
CCOC(=O)/C(C#N)=C/Nc1ccccc1NS(=O)(=O)c1cccc(C(C)=O)c1	?	74.5%	7.7%	?
O=C1CSC(c2ccccc2[N+](=O)[O-])N1c1cccc(F)c1 (stereo unspecified)	2.33µM*	13.5%	7.6%	-7.8%
CC1=NN(C(=O)c2ccccc2)C(O)(c2ccc(Br)cc2)C1 (stereo unspecified)	3.7µM*	7.4%	?	?
Cc1nc2ccccc2n1-c1ccccc1	-15.6%	-13.8%	?	-0.7%
O=C(NCc1ccc2c(c1)OCO2)c1ccc(C2SCC(=O)N2Cc2ccco2)cc1 (stereo unspecified)	8.4%	-15.1%	-13.1%	?
CCOc1ccc(C(=O)NC(=S)Nc2cccc(S(=O)(=O)NC3=NCCC3)c2)cc1	95.2%	65.4%	14.1µM*	48.6%
CCOC(=O)/C(C#N)=C/Nc1ccccc1NS(=O)(=O)c1ccc(C)c(C)c1	2.94µM*	41.5%	18.1%	?
SMILES	Pf growth 96h	AMA1 RON2 block	HCV inhibitor	Pf growth 48h
COc1ccc([C@@H]2[C@@H]3C(=O)N(C(C)(C)C)C(=O)[C@@H]3[C@]3(Cc4ccc(Cl)cc4)C(=O)N(c4cccc(F)c4)C(=O)N23)cc1	9.28µM*	5.0%	-11.5%	5.86µM*
CCN(C(=O)Cn1c(=O)n2nc(CCn3nc(C)cc3C)nc2c2ccccc21)c1cccc(C)c1	2.62µM*	-0.8%	.	31.2%
O=C(CCC1CCCCC1)Nc1nncs1	?	4.3%	-7.0%	14.6%
CCCCCCNC(=O)CNC(=S)N(Cc1cccs1)C1CCCCC1	?	4.5%	10µM*	?
Cc1ccc(C)c(S(=O)(=O)Nc2nc(C)c(C(=O)Nc3ccccc3)s2)c1	0.657µM*	-6.4%	7.7%	?
CCOC(=O)Cn1c(=O)c2c(nc3n2CCCCN3c2ccc(OCC)cc2)n(C)c1=O	.	5.7%	19.2%	.
Cc1cnc(C(=O)Nc2ccc(S(=O)(=O)N(C(C)C)C(C)C)cc2)cn1	-21.5%	-3.5%	-1.7%	-28.6%
CCOC(=O)C1=C(N)Oc2cc(O)ccc2C1c1cccc([N+](=O)[O-])c1 (stereo unspecified)	-63.8%	-23.7%	?	-8.1%
CC12CC[C@H]3[C@@H](CCC4(O)C[C@H](O)CCC34/C=N/NC(=O)c3ccccc3[N+](=O)[O-])C1(O)CCC2C1=CC(=O)OC1 (stereo partly specified)	42.0%	3.3%	-4.4%	-1.7%
CC(=O)CC1OC(=O)C(Br)=C1NCc1ccccc1 (stereo unspecified)	7.38µM*	-2.6%	?	-2.0%
CCOC(=O)C1CN(S(=O)(=O)c2ccccc2)CCN1S(=O)(=O)c1ccccc1 (stereo unspecified)	?	-4.4%	-11.7%	.
COc1ccc(NS(=O)(=O)c2cccc(C(=O)NCC(c3ccc(OC)cc3)N3CCCC3)c2)cc1 (stereo unspecified)	7.38µM*	23.4%	-25.2%	6.57µM*
COc1ccc(CN(C(=O)c2ccc3c(c2)OCCO3)C(C(=O)NC2CCCCC2)c2ccc3ncccc3c2)cc1 (stereo unspecified)	9.28µM*	-3.3%	-24.1%	?
Cc1ccc(N2C(=O)N(CC(=O)Nc3ccc(C)c(C)c3)C(=O)C2C)cc1 (stereo unspecified)	-10.9%	0.0%	?	12.3%
CC1CCCCN1CCn1c(=S)[nH]c2ncccc2c1=O (stereo unspecified)	10.3%	9.5%	8.4%	-14.1%
Cc1ccc(CNS(=O)(=O)c2ccc(-n3cnnn3)c(C)c2)cc1	?	0.0%	-11.4%	-2.2%
COc1cccc(CNC(=O)CCS(=O)(=O)c2ccccc2Cl)c1	?	19.0%	32.2%	-1.5%
C/C(=N\NC(=O)c1cccc(N/N=C(\C)c2ccncc2)c1)c1ccncc1	8.28µM*	55.5%	-1.4%	?
CCOC(=O)c1sc(NC(=O)c2ccc(S(=O)(=O)N3CCOCC3)cc2)cc1C	5.86µM*	-3.5%	?	?
CCOC(=O)C1CCCN(C(=O)c2cc(S(=O)(=O)N3CCCCC3)ccc2C)C1 (stereo unspecified)	?	-2.7%	?	8.28µM*

Screening results deposited in PubChem by National Center for Advancing Translational Sciences (NCATS).
